Assay outcomes deposited in PubChem by Sanford-Burnham Center for Chemical Genomics.
The list is not random: actives were taken first. Their share in the collection is about 4.1%.
NALP1 yeast inh: NALP1 inflammasome inhibitors in reconstituted yeast, colorimetric, S. cerevisiae, triplicate retest. S. cerevisiae NALP1/ASC/caspase-1 growth, X-gal OD620, 72 h. inhibition, % at 10 µM. 280,000 compounds, 0.61% hits. AID 2071, 2009; in the data active means inhibition mostly above about 24%, no sharp cut-off; inactive means mostly below about 32%
NALP3 yeast inh: NALP3 inflammasome inhibitors in reconstituted yeast, primary screen, luminescence, uHTS | Yeast reconstituted NLRP3/ASC/caspase-1, beta-gal luminescence, 24 h | inhibition, % at 10 µM | 330,000 compounds, 0.39% hits | AID 2825, 2010;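 active means inhibition of 50% or more; inactive means inhibition below 50%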;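 further: plate controls were induced DMSO wells for no effect and uninduced yeast grown without galactose for full effect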
TIM10 inh: growth inhibitors of isogenic TIM10 control yeast, primary screen, counter-screen for tim10-1 yeast inhibitor project, luminescence, uHTS; S. cerevisiae TIM10 strain growth, BacTiter-Glo luminescence, 24 h; inhibition, % at 10 µM; 330,000 compounds, 1.4% hits; AID 463195, 2010;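 active means inhibition of 40% or more at the single tested concentration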;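 further: wild-type TIM10 isogenic control strain grown at permissive 25 °C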
tim10-1 inh: growth inhibitors of tim10-1 mutant yeast, primary screen, luminescence, uHTS; S. cerevisiae tim10-1 ts strain growth, BacTiter-Glo, 24 h; inhibition, % at 20 µM; 330,000 compounds, 2.2% hits;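 active means inhibition of at least 40%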;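 further: mutant grown at 25 °C; 0% = DMSO wells with yeast and 100% = wells holding no yeast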
tim23-1 inh: growth inhibitors of tim23-1 mutant yeast, primary screen, luminescence, uHTS. S. cerevisiae tim23-1 growth, BacTiter-Glo luminescence, 24 h. inhibition, % at 20 µM. 330,000 compounds, 1.3% hits;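 active means growth inhibition of the mutant yeast at or above 50%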;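 further: temperature-sensitive mutant grown at 25 °C; plate controls were DMSO-treated mutant yeast for no effect and medium wells lacking yeast for full effect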
tim10-1 confirm: growth inhibitors of tim10-1 mutant yeast, confirmation, single concentration, luminescence, S. cerevisiae; shares compounds with tim10-1 inh; S. cerevisiae tim10-1 ts strain growth, BacTiter-Glo, 24 h; inhibition, % at 20 µM; 7,400 compounds, 56% hits; AID 463213, 2010;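 active means inhibition of yeast growth at or above a set limit in either of two repeat tests at 20 µM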;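 further: tim10-1 mutant grown at permissive 25 °C to find synthetic lethal compounds; 0% = DMSO yeast wells and 100% = medium wells without yeast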
TIM10 conf: growth inhibitors of wild-type TIM10 yeast, confirmation, counter-screen for tim10-1 synthetic lethality project, single concentration, luminescence, S. cerevisiae | shares compounds with TIM10 inh | S. cerevisiae tim10 strain growth, BacTiter-Glo luminescence, 24 h | inhibition, % at 10 µM | 4,600 compounds, 63% hits;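 active means inhibition of yeast growth at or above a set limit in either of two replicates at 10 µM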;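 further: this counterscreen used the strain with wild-type TIM10; 0% = yeast with DMSO and 100% = medium wells lacking yeast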
tim23-1 confirm: tim23-1 mutant yeast growth inhibitors, confirmation, luminescence, single concentration; shares compounds with tim23-1 inh; S. cerevisiae tim23-1 growth, BacTiter-Glo luminescence, 24 h; 4,400 compounds, 83% hits; inhibition, % at 20 µM;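 active means inhibition above about 39% in either of two replicate wells at 20 µM, limit read from the data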;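 further: temperature-sensitive tim23-1 mutant grown at 25 °C; 0% = DMSO wells with yeast and 100% = medium wells without yeast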
The depositor's hits bear a star; / = no result given.

SMILES	NALP1 yeast inh	NALP3 yeast inh	TIM10 inh	tim10-1 inh	tim23-1 inh	tim10-1 confirm	TIM10 conf	tim23-1 confirm
Cc1cc(SCC(=O)Nc2ccc3[nH]c(=O)[nH]c3c2)nc2ccccc12	/	7	-22	-7	-14	/	/	/
COc1ccc2nc3oc(C(=O)N4CCN(c5cccc(Cl)c5)CC4)cc3cc2c1	29	12	63*	60*	37	9	10	/
Cc1ccc(NS(=O)(=O)c2ccc(-c3cnc(C4CC4)o3)cc2)c(C)c1	5	1	1	53*	51*	17	/	38
CSc1nnc(-c2sc3cc(C(F)(F)F)cnc3c2-c2ccccc2)n1C	-7	16	8	18	6	/	/	/
COC(=O)c1ccc2c(c1)N(Cc1nc(-c3ccc(Cl)cc3)oc1C)C(=O)C1CCCN21 (stereo unspecified)	/	6	-12	7	6	/	/	/
COc1ccccc1NC(=O)c1csc2c1CCCC2	1	34	12	14	39	/	/	/
Cn1c(C(=O)Nc2ccc(Cl)cc2)cc2cc(Cl)ccc21	13	18	-10	0	7	/	/	/
O=C(c1cccc(C(=O)N(c2ccccn2)C2CCCCC2)c1)N(c1ccccn1)C1CCCCC1	6	4	7	39	28	/	/	/
Cc1ccc(-c2nc3cccnc3s2)cc1NS(=O)(=O)c1cccs1	5	-37	6	43*	58*	32*	/	53*
Cc1cccc(N2C(=O)/C(=C\c3ccc(OC(F)F)cc3)c3ccccc3C2=O)c1	24	-1	34	51*	68*	25	/	58*
O=C(OC(c1ccccc1)c1nccc2ccccc12)c1cc([N+](=O)[O-])cc([N+](=O)[O-])c1 (stereo unspecified)	18	18	43*	54*	57*	45*	-7	47*
Cc1ccc2c(c1)/C(=C/c1ccc(F)cc1)C(=O)N2	-4	41	66*	59*	62*	71*	77*	50*
